PAX8 inh HTS: PAX8 transcriptional activity inhibition. inhibition, % at 12.6 µM. 360,000 compounds, 1.2% hits. RMG-I TPO-luciferase reporter, SteadyGlo, 24 h. AID 652154;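 active = mean replicate inhibition at least 60% with every replicate also reaching 60%; inconclusive = only one of the two criteria is met; inactive = mean below 60% and not all replicates reaching 60%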;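 note: luciferase light reporting Pax8 driven TPO promoter activity; plate controls were median of neutral control wells for no effect and mitoxantrone controls for full effect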
CF NFkB inh: inhibitors of cystic fibrosis induced NF-kB. KKLEB NF-kB-GFP reporter, PAF-induced, GFP fluorescence overnight. inhibition, % at 5 µM. 360,000 compounds, 0.86% hits. AID 588850;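 active = at least 50% inhibition at 5 µM, scaled per plate between neutral and stimulator controls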;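 note: PAF is a Pseudomonas aeruginosa culture filtrate used as stimulus; plate controls were PAF-stimulated DMSO wells for no effect and unstimulated DMSO wells for full effect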
HIF-2a inh: HIF-2a inhibition. 360,000 compounds, 0.72% hits. AID 624352. 786-0 RCC cells HIF-2a reporter, luciferase luminescence, overnight. inhibition, % at 18.8 µM;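 active = inhibition of the luminescence signal of 40% or more relative to plate controls, in a single-dose primary screen at 18.75 µM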
KKLEB tox: reduces viability of KKLEB cystic fibrosis airway cells; KKLEB CF airway cells viability, ATPlite luminescence, overnight; stronger effect = lower value; cells stimulated with P. aeruginosa culture filtrate; AID 602141; activity change (cytotoxicity), % at 5 µM; 360,000 compounds, 0.36% hits;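 active = corrected activity change at or below -50% at 5 µM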
EWS-Fli block: EWS/Fli transcriptional activity inhibition | inhibition, % at 12.6 µM | AID 651661 | A673 NR0B1-luciferase reporter, viability-normalised | 350,000 compounds, 0.67% hits;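 active = mean inhibition of at least 50% after viability correction, with every replicate also passing that limit; inconclusive = mean reaches 50% but only one of two replicates passes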;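 note: firefly luciferase signal divided by Alamar Blue viability fluorescence both relative to DMSO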
Mdm2 MdmX conf: confirmation of inhibitors of human Mdm2/MdmX interaction, set 2 | 740 compounds, 99% hits | shares compounds with HIF-2a inh | SaOS-2 split-luciferase Mdm2/MdmX complementation, luminescence | inhibition, % at 8 µM;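 active = mean inhibition of the luminescence signal across two replicates at or above 26 percent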
Target sequence (O15151 whole entry, looked up): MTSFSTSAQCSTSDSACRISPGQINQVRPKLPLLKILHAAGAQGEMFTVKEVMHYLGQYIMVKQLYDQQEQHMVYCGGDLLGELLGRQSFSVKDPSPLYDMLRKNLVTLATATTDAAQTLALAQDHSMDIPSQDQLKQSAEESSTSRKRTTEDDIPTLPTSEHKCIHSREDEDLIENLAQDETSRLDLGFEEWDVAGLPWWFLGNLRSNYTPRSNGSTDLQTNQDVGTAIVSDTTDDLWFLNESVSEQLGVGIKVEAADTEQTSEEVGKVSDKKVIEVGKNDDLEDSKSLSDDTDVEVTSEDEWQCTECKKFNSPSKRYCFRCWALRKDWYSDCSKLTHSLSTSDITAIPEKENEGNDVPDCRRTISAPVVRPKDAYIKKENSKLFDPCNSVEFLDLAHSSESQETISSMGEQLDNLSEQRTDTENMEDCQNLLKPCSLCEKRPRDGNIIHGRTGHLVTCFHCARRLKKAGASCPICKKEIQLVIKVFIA
Target sequence (Q00987 whole entry, looked up): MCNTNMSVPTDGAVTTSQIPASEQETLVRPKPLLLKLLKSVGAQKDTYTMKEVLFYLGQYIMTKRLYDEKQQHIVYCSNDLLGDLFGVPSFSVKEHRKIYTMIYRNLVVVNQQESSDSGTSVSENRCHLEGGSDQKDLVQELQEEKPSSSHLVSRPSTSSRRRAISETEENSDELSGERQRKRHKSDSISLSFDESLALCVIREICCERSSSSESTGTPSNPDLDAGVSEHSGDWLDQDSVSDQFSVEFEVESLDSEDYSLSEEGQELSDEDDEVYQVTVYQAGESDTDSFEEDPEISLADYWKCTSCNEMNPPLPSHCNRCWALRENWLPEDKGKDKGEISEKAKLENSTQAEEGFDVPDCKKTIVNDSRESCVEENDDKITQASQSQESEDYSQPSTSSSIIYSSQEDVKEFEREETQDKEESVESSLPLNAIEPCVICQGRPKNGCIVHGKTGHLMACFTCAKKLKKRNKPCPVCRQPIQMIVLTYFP
HIF-2a inh conf: HIF-2a inhibition, single concentration confirmation; AID 651580; 786-0 RCC cells, HIF-2a luciferase reporter luminescence, overnight; inhibition, % at 18.8 µM; shares compounds with HIF-2a inh; 1,800 compounds, 56% hits;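 active = mean inhibition across four replicates of at least 40 percent at the single tested concentration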
HIF-1a cs: HIF-1a inhibition counter-screen for HIF-2a hits; shares compounds with HIF-2a inh; MiaPaCa-2 HIF-1a luciferase reporter, desferoxamine, overnight; inhibition, % at 18.8 µM; 1,800 compounds, 72% hits;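 active = mean inhibition of the reporter signal across four replicates at the single tested dose of 50% or more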
Starred values were filed as active, the others as inactive; ? = inconclusive; · = no result given. Compounds with a hit are over-represented: about 2.1% of the library has one in this group of screens.

SMILES | PAX8 inh HTS | CF NFkB inh | HIF-2a inh | KKLEB tox | EWS-Fli block | Mdm2 MdmX conf | HIF-2a inh conf | HIF-1a cs
CS(=O)(=O)Nc1ccc2c(c1)[C@H]1C[C@H](CC(=O)N3CCOCC3)O[C@H](CO)[C@H]1O2 | · | · | · | · | -1.5 | · | · | ·
O=c1c2ccccc2sc2ccc(C#CC3(O)CCCCC3)cc12 | 68.8* | -25.4 | 86.7* | -85.2* | 89.2* | · | 93.8* | 103.5*
N#Cc1ccsc1NC(=O)COC(=O)CCS(=O)(=O)c1ccccc1 | -11.8 | 6.1 | 9.9 | -11.3 | 5.6 | · | · | ·
COc1ccc(/C=C/C(=O)c2cc(F)ccc2OC(=O)c2ccccc2)cc1OC | 76.7* | 53.0* | 44.1* | -20.3 | · | · | 36.2 | 21.3
CC12CCC(C(=O)Nc3ccc4c(c3)OCCO4)(OC1=O)C2(C)C (stereo not given) | -61.8 | -12.6 | 42.1* | 2.8 | · | · | 31.6 | 50.3*
O=C(c1ccc(Cl)cc1)N1CCCCC(Sc2nnc(-c3ccc4c(c3)OCO4)o2)C1=O (stereo not given) | 70.1* | -5.5 | 63.9* | -10.0 | · | · | 82.6* | 67.7*
Cc1ccc(-c2ccc3c(c2)O[C@@H](CN(C)Cc2ccccn2)[C@@H](C)CN([C@@H](C)CO)S3(=O)=O)cc1 | · | · | · | · | 11.4 | · | · | ·
CCCNC(=O)c1c(O)c2c([nH]c1=O)CCCC2 | -59.4 | -1.8 | -144.3 | 5.8 | -72.4 | · | · | ·
Cc1cccc(C(=O)NCCN2CCN(c3ccccc3)CC2)c1 | · | -12.1 | 13.2 | 4.4 | · | · | · | ·
CN(C)CC(=O)N[C@H]1CC[C@@H](CCNC(=O)C2CCC2)O[C@@H]1CO | -1.1 | · | · | · | 1.7 | · | · | ·
CN(C)C(=O)c1ccc(-c2ccc([C@H]3[C@H](CO)N4C(=O)CN(C(=O)C5CCC5)C[C@@H]34)cc2)cc1 | 2.2 | · | · | · | 9.6 | · | · | ·
Cc1ccc(Cl)c(NC(=O)COC(=O)c2ccccc2C(=O)c2ccc(Cl)c([N+](=O)[O-])c2)c1Cl | 16.3 | 94.5* | 97.2* | -99.0* | · | · | 3.9 | 107.5*
COc1ccc2cc(CCNC(=O)c3ccc4c(c3)OCO4)c(=O)[nH]c2c1 | 39.9 | -24.1 | 38.2* | -9.7 | 11.5 | · | -11.7 | 3.1
COC(=O)c1ccccc1NC(=O)c1ccccc1OC | · | 14.4 | -17.8 | -2.3 | · | · | · | ·
CC(=O)n1cc(N(C(=O)CCl)c2ccc(C)cc2)c2ccccc21 | 104.4* | 92.8* | 56.2* | -103.2* | 40.1 | 103.0* | · | ·
Cc1nn(Cc2ccc(Cl)cc2Cl)c(C)c1NC(=O)CCl | 4.5 | 15.0 | 15.8 | -2.7 | · | 103.0* | · | ·
COc1ccccc1-c1ccc2c(c1)C(C)(Cc1ccc(Cl)c(Cl)c1)C(=O)N2 (stereo not given) | 11.8 | 37.6 | -20.6 | 2.1 | -0.8 | · | · | ·
COc1cc(NCCCC(C)N)c2ncccc2c1 (stereo not given) | · | -12.2 | 83.8* | -9.7 | · | · | 18.9 | 90.1*
Cc1ccc(S(=O)(=O)N2CCOCC2)cc1NC(=O)c1cc(-c2ccccn2)nc2ccccc12 | -9.4 | 2.1 | 95.2* | 8.6 | -1.5 | · | 13.9 | 50.0
COCCNC(=O)[C@H](CSCc1ccccc1)N1Cc2ccccc2C1=O | 6.1 | 3.0 | 48.1* | -3.3 | -1.4 | · | 14.2 | -6.1
COc1ccc(NC(=O)N(C)C[C@@H]2OCCCC[C@@H](C)Oc3ccc(N(C)C)cc3C(=O)N([C@@H](C)CO)C[C@@H]2C)cc1 | -7.6 | · | · | · | -9.3 | · | · | ·
CCC1CCCCN1S(=O)(=O)c1ccc(NC(=O)c2nc(S(C)(=O)=O)ncc2Cl)cc1 (stereo not given) | 104.1* | 87.4* | 75.4* | -74.1* | 69.0* | · | 100.2* | 100.7*
CCSc1nnc(NC(=O)c2nc(S(=O)(=O)Cc3ccc(F)cc3)ncc2Cl)s1 | 6.6 | 91.7* | 87.9* | -97.2* | · | · | -29.3 | 96.7*
CNC[C@@H]1Oc2ncc(C#Cc3ccccc3F)cc2C(=O)N([C@@H](C)CO)C[C@@H]1C | 4.8 | · | · | · | -7.4 | · | · | ·
COc1ccc2c3c([nH]c2c1)[C@H](CO)N(C(=O)Nc1ccccc1F)CC31CN(C(=O)C2CC2)C1 | · | · | · | · | 1.1 | · | · | ·
SMILES | PAX8 inh HTS | CF NFkB inh | HIF-2a inh | KKLEB tox | EWS-Fli block | Mdm2 MdmX conf | HIF-2a inh conf | HIF-1a cs
CCC(=O)Nc1cccc(C(=O)/C=C/c2cc(Br)ccc2OC)c1 | · | 12.3 | 83.8* | 5.8 | · | 102.7* | 84.2* | 105.7*
O=S(=O)(c1ccc(F)cc1)c1snnc1-c1ccccc1 | 58.1 | 36.0 | 40.5* | -33.5 | 40.2 | · | 13.1 | 10.6
O=C(C(=Cc1ccc(F)cc1)C(=O)c1ccccc1)c1ccccc1 | -220.6 | 36.6 | 84.8* | -6.6 | -62.7 | · | 43.3* | 102.3*
COc1cccc(-c2ccc3c(c2)[C@H]2[C@H](CCN2S(=O)(=O)c2cccc(OC)c2)[C@H](CO)N3)c1 | 10.9 | · | · | · | -15.2 | · | · | ·
C[C@H](CO)N1C[C@H](C)[C@H](CN(C)S(C)(=O)=O)Oc2ncc(/C=C/c3ccccc3)cc2C1=O | · | · | · | · | -4.9 | · | · | ·
Cc1ccc(S(=O)(=O)N(C)C[C@H]2OCCCC[C@@H](C)Oc3ccc(NC(=O)NC(C)C)cc3C(=O)N([C@@H](C)CO)C[C@@H]2C)cc1 | -8.3 | · | · | · | -8.0 | · | · | ·
O=C(CCN1CCCCC1)NCC[C@H]1CC[C@@H](NC(=O)C2CCCC2)[C@H](CO)O1 | -7.7 | · | · | · | -5.6 | · | · | ·
Cc1cccc(NC(=O)c2nc[nH]c2C(=O)NCCCCCCNC(=O)c2[nH]cnc2C(=O)Nc2cccc(C)c2)c1 | -5.2 | -24.0 | 5.5 | 2.2 | -0.2 | · | · | ·
COc1ccc(CCNS(=O)(=O)c2ccc(C3CNC(=O)C3)cc2)cc1OC (stereo not given) | · | -1.1 | 5.8 | 8.1 | 9.7 | · | · | ·
CCN(CC)c1ccc(CNc2nc3ccccc3n2C)cc1 | -37.0 | -30.5 | -79.3 | -2.9 | 4.6 | · | · | ·
O=C1C(Cl)=C(N2CCN(Cc3ccccc3)CC2)C(=O)N1Cc1ccccc1 | 7.2 | 9.7 | 40.5* | -8.0 | · | · | 1.8 | 26.3
COc1ccc(-n2nc(C#N)c(Cl)cc2=O)cc1 | 105.2* | 76.6* | 91.0* | -14.8 | 52.5* | 103.2* | · | ·
C[C@H](CO)N1C[C@H](C)[C@H](CN(C)Cc2ccc3c(c2)OCO3)Oc2ncc(-c3cccc(C(F)(F)F)c3)cc2C1=O | · | · | · | · | 18.8 | · | · | ·
C=C1C(=O)[C@]23C[C@H]1CCC2[C@]1(C)CCC[C@@](C)(C(=O)O)C1C[C@@H]3O (stereo not given in full) | 117.2* | 92.6* | 87.7* | -82.8* | 40.4 | · | 91.0* | 104.2*
COc1ccc(-c2oc3ccccc3c(=O)c2OC(C)=O)cc1 | -24.0 | 24.4 | -51.1 | 5.4 | -15.4 | 92.7* | · | ·
CC(=O)Nc1sc2c(c1-c1nc3ccccc3s1)CN(C(C)C)CC2 | 26.4 | -83.0 | 8.6 | -44.3 | 54.2* | 102.7* | · | ·
CC1=CN2C(=N)/C(=C/c3ccco3)C(=O)N=C2S1 | -81.7 | -17.5 | -194.2 | -2.6 | -30.6 | · | · | ·
CCCNC(=O)Nc1ccc2c(c1)C(=O)N(C)C[C@@H](OC)[C@@H](C)CN(C(=O)C1CC1)[C@@H](C)CO2 | -7.2 | · | · | · | 0.4 | · | · | ·
COc1ccc(OCc2cccc(C(=O)Nn3cc([N+](=O)[O-])cn3)c2)cc1 | 93.4* | 1.9 | 62.5* | -9.6 | · | · | 84.1* | -46.9
